# Experimental data from article PMC11062922 (Nature Chemical Biology, 2023).
# Like-named read-outs stand apart in the source and are kept apart here.
# Legend:
# Design in all cases: species or system human, MV4-11 + K-562 + COLO205 + SK-N-BE2 + OVCAR-8
# AURKB = conditions: read-out: apparent Kd, compound concentrations: 100 nM and 1000 nM (sheet 'Samples'), n = 1
# GSK3A = conditions: read-out: apparent Kd, n = 1
# GSK3B = conditions: read-out: apparent Kd, n = 1
# SIK2 = conditions: read-out: apparent Kd, n = 1
# TNK2 = conditions: read-out: apparent Kd, n = 1
# ACAD11 = conditions: read-out: apparent Kd, n = 1
# ACVR1B = conditions: read-out: apparent Kd, n = 1
# CSK = conditions: read-out: apparent Kd, compound concentrations: 100 nM and 1000 nM (sheet 'Samples'), n = 1
# ZAK = conditions: read-out: apparent Kd, compound concentrations: 100 nM and 1000 nM (sheet 'Samples'), n = 1
# ACVR1 = conditions: read-out: apparent Kd; compound concentrations: 100 nM and 1000 nM (sheet 'Samples'), CATDS: 2.7247604336379499E-2; n = 1
# AKT2 = conditions: read-out: apparent Kd, compound concentrations: 100 nM and 1000 nM (sheet 'Samples'), n = 1
# EGFR = conditions: read-out: apparent Kd, compound concentrations: 100 nM and 1000 nM (sheet 'Samples'), n = 1
# FRK = conditions: read-out: apparent Kd, compound concentrations: 100 nM and 1000 nM (sheet 'Samples'), n = 1
# SRC = conditions: read-out: apparent Kd, compound concentrations: 100 nM and 1000 nM (sheet 'Samples'), n = 1
# EPHA1 = conditions: read-out: apparent Kd, compound concentrations: 100 nM and 1000 nM (sheet 'Samples'), n = 1
# BTK = conditions: read-out: apparent Kd, compound concentrations: 100 nM and 1000 nM (sheet 'Samples'), n = 1
# DDR1 = conditions: read-out: apparent Kd, n = 1
# LYN = conditions: read-out: apparent Kd, compound concentrations: 100 nM and 1000 nM (sheet 'Samples'), n = 1
# FLT3 = conditions: read-out: apparent Kd, compound concentrations: 100 nM and 1000 nM (sheet 'Samples'), n = 1
# [1] = compound concentrations:100 nM and 1000 nM (sheet 'Samples')
structure (smiles),measurement,setting,value
Cn1cc(-c2ccc3c(c2)CCN3C(=O)Cc2cccc(Cl)c2)c2c(N)ncnc21 [GSK2606590A],potency estimated from few doses,AURKB; CATDS: 0.34532909823612901,968 nM
Cl.Cn1c(=O)c(Cc2ccc(F)cc2F)cc2cnc(NC3CCOCC3)nc21 [RO3308757-001],potency estimated from few doses,GSK3A; [1],484 nM
same,potency estimated from few doses,GSK3B; [1],745 nM
same,potency estimated from few doses,SIK2; [1],812 nM
same,potency estimated from few doses,TNK2; [1],230 nM
COc1ccc(-c2nc3n(c2-c2ccncc2)CCC3)cc1.COc1ccc(-c2nc3n(c2-c2ccncc2)CCC3)cc1.O=S(=O)(O)O.O=S(=O)(O)O [SKF-104493-B2],potency estimated from few doses,"ACAD11; compound concentrations: 100 nM and 1000 nM (sheet 'Samples'), CATDS: 0.103649602140053",2100 nM
same,potency estimated from few doses,"ACVR1B; compound concentrations: 100 nM and 1000 nM (sheet 'Samples'), CATDS: 0.14344642008730599",1030 nM
CC(=O)N1CCN(c2ccc(Nc3nccc(-c4sc(C(C)C)nc4-c4cccc(NS(=O)(=O)c5cccc(Cl)c5)c4)n3)cn2)CC1 [GSK1660437A],potency estimated from few doses,CSK; CATDS: 5.27130468240418E-2,741 nM
same,potency estimated from few doses,ZAK; CATDS: 3.4947671861574499E-2,2310 nM
O=S(=O)(CCOCc1ccc(-c2ccc3ncnc(Nc4ccc(OCc5cccc(F)c5)c(Cl)c4)c3c2)o1)c1ccccc1 [GW615311X],potency estimated from few doses,"ACAD11; compound concentrations: 100 nM and 1000 nM (sheet 'Samples'), CATDS: 2.2498747845654098E-2",2280 nM
same,potency estimated from few doses,"ACVR1B; compound concentrations: 100 nM and 1000 nM (sheet 'Samples'), CATDS: 3.6359113991721197E-2",818 nM
same,potency estimated from few doses,ACVR1,1430 nM
same,potency estimated from few doses,AKT2; CATDS: 2.19467490651379E-2,2450 nM
same,potency estimated from few doses,CSK; CATDS: 2.6624527430589399E-2,1510 nM
same,potency estimated from few doses,EGFR; CATDS: 3.2602064025644098E-2,997 nM
same,potency estimated from few doses,FRK; CATDS: 2.9445586686104801E-2,1220 nM
same,potency estimated from few doses,SRC; CATDS: 2.9038399213399499E-2,1250 nM
Fc1cc(Cl)ccc1Nc1ccnc2cc(-c3ccc(CN4CCOCC4)o3)ccc12 [GW560109X],potency estimated from few doses,EPHA1; CATDS: 7.1072488518175297E-2,699 nM
same,potency estimated from few doses,"SIK2; compound concentrations: 100 nM and 1000 nM (sheet 'Samples'), CATDS: 7.4326552669870996E-2",630 nM
NS(=O)(=O)CCc1cccc(Nc2nccc(-c3c(-c4cccc(NC(=O)c5c(F)cccc5F)c4)nn4ccccc34)n2)c1 [GSK336735A],potency estimated from few doses,AURKB; CATDS: 5.6735057475689701E-2,1260 nM
same,potency estimated from few doses,BTK; CATDS: 6.9613472327250694E-2,756 nM
same,potency estimated from few doses,CSK; CATDS: 5.7355343721703998E-2,1220 nM
same,potency estimated from few doses,"DDR1; compound concentrations: 100 nM and 1000 nM (sheet 'Samples'), CATDS: 5.2826618660154298E-2",1570 nM
same,potency estimated from few doses,EGFR; CATDS: 5.3399275908321601E-2,1520 nM
same,potency estimated from few doses,LYN; CATDS: 7.1175193729883096E-2,720 nM
Cn1cc(-c2ccc3c(c2)CCN3C(=O)Cc2cc(F)cc(C(F)(F)F)c2)c2c(N)ncnc21 [GSK2635225A],potency estimated from few doses,AKT2; CATDS: 0.123001791308401,1850 nM
COc1cc2ncn(-c3cc(OCc4ccncc4)c(C(N)=O)s3)c2cc1OC [GSK336313A],potency estimated from few doses,ACAD11; [1],1400 nM
CC(C)c1nc(-c2cccc(NS(=O)(=O)c3c(F)cccc3F)c2)c(-c2ccnc(Nc3ccc(N4CCOCC4)nc3)n2)s1.Cl [GSK1723980B],potency estimated from few doses,"ACVR1B; compound concentrations: 100 nM and 1000 nM (sheet 'Samples'), CATDS: 1.87484218332362E-2",614 nM
same,potency estimated from few doses,BTK; CATDS: 1.5505297907028599E-2,1260 nM
same,potency estimated from few doses,CSK; CATDS: 4.9145326105273501E-2,81.6 nM
same,potency estimated from few doses,EGFR; CATDS: 1.4688482058743299E-2,1660 nM
same,potency estimated from few doses,EPHA1; CATDS: 2.59841988169222E-2,261 nM
same,potency estimated from few doses,FRK; CATDS: 1.9563018152501301E-2,538 nM
same,potency estimated from few doses,LYN; CATDS: 2.8217143003072001E-2,219 nM
same,potency estimated from few doses,"SIK2; compound concentrations: 100 nM and 1000 nM (sheet 'Samples'), CATDS: 1.4802843404643599E-2",1590 nM
same,potency estimated from few doses,SRC; CATDS: 2.25730576079274E-2,364 nM
same,potency estimated from few doses,"TNK2; compound concentrations: 100 nM and 1000 nM (sheet 'Samples'), CATDS: 1.9330772041295699E-2",558 nM
same,potency estimated from few doses,ZAK; CATDS: 1.6677685613390399E-2,926 nM
N#Cc1cnc2cc(-c3cnc(CNCCN4CCOCC4)s3)ccc2c1Nc1ccc(Oc2ccccc2)cc1 [GW664114X],potency estimated from few doses,CSK; CATDS: 6.7492290868603394E-2,448 nM
same,potency estimated from few doses,EGFR; CATDS: 4.1929469071091803E-2,2090 nM
same,potency estimated from few doses,LYN; CATDS: 6.1309680787230501E-2,562 nM
same,potency estimated from few doses,SRC; CATDS: 8.2949353782893101E-2,293 nM
CC(=O)N1CCN(c2ccc(Nc3nccc(-c4sc(C(C)C)nc4-c4cccc(NS(=O)(=O)c5ccccc5)c4)n3)cn2)CC1 [GSK1645872A],potency estimated from few doses,EGFR; CATDS: 3.0506753540730399E-2,710 nM
same,potency estimated from few doses,ZAK; CATDS: 2.8355440499728699E-2,855 nM
COc1cc2ncn(-c3cc(OCc4cccs4)c(C(N)=O)s3)c2cc1OC [GSK312948A],potency estimated from few doses,ACAD11; [1],766 nM
CNc1nccc(-c2c(-c3ccc(F)cc3)ncn2C2CCN(C)CC2)n1 [SB-222903],potency estimated from few doses,DDR1; [1],348 nM
COc1cc2ncn(-c3cc(OCCCc4ccccc4)c(C(N)=O)s3)c2cc1OC [GSK205189A],potency estimated from few doses,GSK3A; [1],575 nM
same,potency estimated from few doses,GSK3B; [1],1110 nM
same,potency estimated from few doses,TNK2; [1],48.2 nM
Nc1ncc(-c2cn[nH]c2)c2scc(-c3ccc4c(c3)CCN4C(=O)Cc3ccccc3)c12 [GSK2593067A],potency estimated from few doses,AURKB; CATDS: 6.5904790346866707E-2,1230 nM
CS(=O)(=O)Cc1ccc(Nc2nccc(-c3c(-c4cccc(NC(=O)c5c(F)cccc5F)c4)nn4ccccc34)n2)cc1 [GSK323543A],potency estimated from few doses,BTK; CATDS: 6.87410205009992E-2,1140 nM
same,potency estimated from few doses,"DDR1; compound concentrations: 100 nM and 1000 nM (sheet 'Samples'), CATDS: 5.7176748718511097E-2",1930 nM
same,potency estimated from few doses,EGFR; CATDS: 5.5544990287731598E-2,2130 nM
same,potency estimated from few doses,LYN; CATDS: 6.3006631754301101E-2,1440 nM
Cc1ccc(O)cc1Nc1ccnc2ccc(C(C)(C)C)cc12 [GW856805X],potency estimated from few doses,EPHA1; CATDS: 0.48562635988047498,1.03 nM
same,potency estimated from few doses,FRK; CATDS: 5.5452484233419301E-2,44.2 nM
CN(C)Cc1ccc(-c2ccc3c(Nc4ccc(Oc5ccccn5)cc4)ccnc3c2)o1 [GW567148X],potency estimated from few doses,AURKB; CATDS: 1.8860841823088701E-2,1200 nM
same,potency estimated from few doses,CSK; CATDS: 1.6993908707239901E-2,1760 nM
same,potency estimated from few doses,EPHA1; CATDS: 2.4503846064608301E-2,577 nM
same,potency estimated from few doses,FLT3; CATDS: 2.7806184989220401E-2,433 nM
same,potency estimated from few doses,FRK; CATDS: 2.1087873700944799E-2,850 nM
same,potency estimated from few doses,"GSK3A; compound concentrations: 100 nM and 1000 nM (sheet 'Samples'), CATDS: 2.2236241466677201E-2",736 nM
same,potency estimated from few doses,"GSK3B; compound concentrations: 100 nM and 1000 nM (sheet 'Samples'), CATDS: 1.84231194054994E-2",1300 nM
same,potency estimated from few doses,LYN; CATDS: 2.6094910864106001E-2,499 nM
same,potency estimated from few doses,SRC; CATDS: 3.3500581656618303E-2,297 nM
same,potency estimated from few doses,"TNK2; compound concentrations: 100 nM and 1000 nM (sheet 'Samples'), CATDS: 2.9353794658715598E-2",386 nM
Fc1ccc(-c2c(-c3ccncc3)[nH]c3nccnc23)cc1 [RO1155697-000],potency estimated from few doses,ACAD11; [1],1300 nM
same,potency estimated from few doses,ACVR1B; [1],711 nM
same,potency estimated from few doses,DDR1; [1],1010 nM
CN1CCN(Cc2ccc(NC(=O)Nc3ccc(N(C)c4ccnc(Nc5ccc(CS(C)(=O)=O)cc5)n4)cc3)cc2)CC1.Cl [GW827654A],potency estimated from few doses,AURKB; CATDS: 4.55704320916199E-2,700 nM
same,potency estimated from few doses,"DDR1; compound concentrations: 100 nM and 1000 nM (sheet 'Samples'), CATDS: 9.0540797508364801E-2",147 nM
same,potency estimated from few doses,FLT3; CATDS: 0.105116266606525,112 nM
same,potency estimated from few doses,"TNK2; compound concentrations: 100 nM and 1000 nM (sheet 'Samples'), CATDS: 6.4241949787580299E-2",295 nM
